Measurements taken from PubChem BioAssay (EPA / NIEHS).
Records with an inconclusive call do not appear. Activity calls are given as the source filed them. How the source made its calls, unless noted: active means hit-call score of the fitted dose curve at least 0.9, where 1 is the maximum; inactive means score below 0.9.

What was measured:
[1] = ATG_NFI_CIS: Attagene CIS-FACTORIAL HepG2 Assay for human Nuclear Factor I (NFI) (AID 2282989); conditions: HepG2 cis-regulatory reporter, NFI response element transcription; actives raise or lower the signal
Procedure, shortened: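 Transient MRTU transfection of HepG2 → 24 h chemical dosing → total RNA, oligo(dT) RT → PCR, 6-FAM primer extension, HpaI cut → capillary electrophoresis. Endpoint fitted bidirectionally relative to DMSO.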

[2] = biological target: Myc proto-oncogene protein (Homo sapiens) (UniProt P01106); experiment: ATG_Myc_CIS: Attagene CIS-FACTORIAL HepG2 Assay for human Myelocytomatosis (Myc) Proto-Oncogene Transcription Factor (AID 2282990); conditions: HepG2, Attagene cis-reporter transcription factor activity; actives raise or lower the signal
Procedure, shortened: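 Cells of the HepG2 human liver line bear multiple cis-driven reporter transcription units. Reporter mRNA after 24 h exposure is reverse-transcribed, amplified, labelled and resolved by capillary electrophoresis, with gain- or loss-of-signal fitting relative to DMSO.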

[3] = ATG_NF_kB_CIS: Attagene CIS-FACTORIAL HepG2 Assay for human Nuclear Factor Kappa B (NF-kB) (AID 2282991); conditions: HepG2 Attagene cis-factorial NF-kB reporter mRNA; actives raise or lower the signal
Procedure, shortened: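 Endpoint from a 52-component multiplexed HepG2 reporter panel: cis-regulated transcription units transiently transfected, 24 h dosing, reporter mRNA quantified by RT-PCR and capillary electrophoresis, scored as increase or decrease against DMSO.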

[4] = ATG_NRF2_ARE_CIS: Attagene CIS-FACTORIAL HepG2 Assay for human Nuclear Factor Erythroid 2 Related Factor 2 (NFR2) response to Antioxidant Response Elements (ARE) (AID 2282992); conditions: HepG2 Attagene ARE/NRF2 reporter, transcription factor activity; actives raise or lower the signal;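 on AC50: reporter mRNA level measured by RT-PCR and capillary electrophoresis fluorescence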
Procedure, shortened: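 Readout: reporter mRNA quantified by RT-PCR plus FAM-labelled primer extension, HpaI digestion and capillary electrophoresis, 24 h after dosing transfected HepG2 cells. Gain or loss of signal is fitted bidirectionally against DMSO baseline.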

[5] = ATG_Oct_MLP_CIS: Attagene CIS-FACTORIAL HepG2 Assay for human Octamer-Binding Transcription Factor (Oct) (AID 2282993); conditions: HepG2 Attagene cis-factorial Oct reporter, mRNA; actives raise or lower the signal
Procedure, shortened: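 Transient MRTU transfection of HepG2 → 24 h compound treatment → RNA isolation, reverse transcription, PCR → 6-FAM primer extension, HpaI digest → capillary electrophoresis. Activity fitted both directions against DMSO.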

[6] = biological target: Cellular tumor antigen p53 (Homo sapiens) (UniProt P04637); experiment: ATG_p53_CIS: Attagene CIS-FACTORIAL HepG2 Assay for human p53 Transcription Factor (AID 2282994); conditions: HepG2 p53 cis-element reporter, Attagene mRNA; actives raise or lower the signal
Procedure, shortened: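 Read-out: reporter mRNA by RT-PCR plus capillary electrophoresis with fluorescence detection. Human HepG2 liver cells carried transfected multi-reporter cis-element constructs, dosed 24 h. Gain or loss of signal fitted bidirectionally against DMSO control.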

[7] = BSK_3C_TissueFactor: BioMAP Diversity Plus: 3C Assay for Tissue Factor Biomarker Activity (AID 2282997); conditions: BioMAP 3C HUVEC, tissue factor biomarker readout; actives raise or lower the signal
Procedure, shortened: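 In this endothelial system, HUVEC are treated for 24 h and Tissue Factor is assessed by ELISA, normalised to DMSO.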

[8] = BSK_3C_VCAM1: BioMAP Diversity Plus: 3C Assay for Vascular cell adhesion molecule 1 (VCAM1) Biomarker Activity (AID 2282999); conditions: BioMAP 3C HUVEC, VCAM1 ELISA, cytokine-stimulated; actives raise or lower the signal
Procedure, shortened: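 Activity fitted in both directions relative to DMSO, with ELISA measurement of the surface marker on primary HUVEC (3C) at 24 h post-treatment; parallel SRB staining (0.1% SRB, TCA-fixed, 560 nm) flagged overt cytotoxicity.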

[9] = BSK_4H_Eotaxin3: BioMAP Diversity Plus: 4H Assay for Eotaxin 3 Biomarker Activity (AID 2283000); conditions: primary human endothelial cells (HUVEC); actives raise or lower the signal
Procedure, shortened: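 ELISA quantitation of CCL26 (Eotaxin-3) protein from chemically dosed human vascular endothelial cells at 24 h; increases and decreases both scored relative to DMSO-treated baseline.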

[10] = biological target: human Peroxisome Proliferator-activated Receptor alpha (PPARa), PPARA (gene 5465) (UniProt Q07869); experiment: ATG_PPARa_TRANS: Attagene TRANS-FACTORIAL HepG2 Assay for human Peroxisome Proliferator-activated Receptor alpha (PPARa) (AID 2283001; active means hit-call score of the fitted dose curve at least 0.9, where 1 is the maximum;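 on AC50: potency for gain of reporter signal over DMSO so agonist or activator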)
Procedure, shortened: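 Reporter transcripts quantified by RT-PCR plus capillary electrophoresis after 24 h treatment, fitted upward relative to DMSO. Cells: human HepG2 transiently carrying multiple GAL4-UAS reporter units driven by NR-Gal4 chimeras.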

[11] = biological target: human Peroxisome Proliferator-activated Receptor delta (PPARd), PPARD (gene 5467) (UniProt Q03181); experiment: ATG_PPARd_TRANS: Attagene TRANS-FACTORIAL HepG2 Assay for human Peroxisome Proliferator-activated Receptor delta (PPARd) (AID 2283002; active means hit-call score of the fitted dose curve at least 0.9, where 1 is the maximum)
Procedure, shortened: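 Cell-based TRANS reporter: HepG2, transient MRTU transfection, 24 h exposure. Readout = reporter mRNA (RT-PCR/CE, 6-FAM). Gain-of-signal fit vs DMSO control.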

[12] = BSK_3C_Proliferation: Cell Proliferation Assessment in the BioMAP Diversity Plus: 3C Assay (AID 2283006); conditions: primary human endothelial cells (HUVEC);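 on AC50: potency may reflect either rise or fall in cell number versus DMSO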
Procedure, shortened: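 Proliferation as total protein: sulforhodamine B (0.1%) stain of TCA-fixed subconfluent human umbilical vein endothelial cells, absorbance 560 nm, 48 h after dosing. Activity fitted in both directions against DMSO baseline.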

[13] = biological target: Nuclear receptor subfamily 1 group I member 2 (Homo sapiens) (UniProt O75469); experiment: ATG_PXR_TRANS: Attagene TRANS-FACTORIAL HepG2 Assay for human Pregnane X Receptor (PXR) (AID 2283008; active means hit-call score of the fitted dose curve at least 0.9, where 1 is the maximum)
Procedure, shortened: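 Trans-factorial format: exogenous NR-Gal4 fusion activity, not endogenous factor, in transfected human HepG2 liver cells. After 24 h dosing, RNA isolated, reverse-transcribed, amplified and resolved by capillary electrophoresis; induction scored versus DMSO.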

[14] = biological target: human Retinoic Acid Receptor gamma (RARg), RARG (gene 5916) (UniProt P13631); experiment: ATG_RARg_TRANS: Attagene TRANS-FACTORIAL HepG2 Assay for human Retinoic Acid Receptor gamma (RARg) (AID 2283009; active means hit-call score of the fitted dose curve at least 0.9, where 1 is the maximum)
Procedure, shortened: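 Transactivation of exogenous RARg-Gal4 fusion measured as reporter transcript induction after 24 h in transfected HepG2 cells. RNA reverse-transcribed, amplified, fluorescently labeled and resolved by capillary electrophoresis; increase relative to DMSO.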

[15] = biological target: human RAR-related Orphan Receptor beta (RORb), RORB (gene 6096) (UniProt Q92753); experiment: ATG_RORb_TRANS: Attagene TRANS-FACTORIAL HepG2 Assay for human RAR-related Orphan Receptor beta (RORb) (AID 2283010; active means hit-call score of the fitted dose curve at least 0.9, where 1 is the maximum)
Procedure, shortened: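 Read-out is reporter mRNA induction, quantified by RT-PCR with fluorescent capillary electrophoresis, 24 h post-dose in transiently transfected HepG2 expressing exogenous NR-Gal4 chimera. Activity fitted upward versus DMSO.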

[16] = biological target: Peroxisome proliferator-activated receptor gamma (Homo sapiens) (UniProt P37231); experiment: ATG_PPARg_TRANS: Attagene TRANS-FACTORIAL HepG2 Assay for human Peroxisome Proliferator-activated Receptor-gamma (PPARg) (AID 2283007; active means hit-call score of the fitted dose curve at least 0.9, where 1 is the maximum)
Procedure, shortened: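 Endpoint reflects upward reporter mRNA change versus DMSO controls. Setup: transiently transfected HepG2, GAL4-UAS reporters driven by chimeric NR-Gal4, 24 h incubation, RT-PCR with capillary electrophoresis read-out.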

[17] = biological target: Retinoic acid receptor alpha (Homo sapiens) (UniProt P10276); experiment: ATG_RARa_TRANS: Attagene TRANS-FACTORIAL HepG2 Assay for human Retinoic Acid Receptor alpha (RARa) (AID 2283005; active means hit-call score of the fitted dose curve at least 0.9, where 1 is the maximum)
Procedure, shortened: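 Reporter transcripts, measured by RT-PCR with fluorescent labeling and capillary electrophoresis after 24 h dosing, reflect activity of an exogenous human RARa–GAL4 fusion in transiently transfected HepG2. Fitted for increase relative to DMSO.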

[18] = biological target: human Retinoic Acid Receptor beta (RARb), RARB (gene 5915) (UniProt P10826); experiment: ATG_RARb_TRANS: Attagene TRANS-FACTORIAL HepG2 Assay for human Retinoic Acid Receptor beta (AID 2283004; active means hit-call score of the fitted dose curve at least 0.9, where 1 is the maximum)
Procedure, shortened: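 Fluorescent capillary-electrophoresis detection of GAL4-UAS reporter mRNA defines the endpoint, with induction over DMSO-treated wells scored as activity. Transiently transfected human hepatoma HepG2 cells expressing exogenous NR–Gal4 proteins are exposed to test chemicals for 24 h.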

[19] = read-out: Intercellular Adhesion Molecule 1 (ICAM1), ICAM1 (gene 3383); experiment: BSK_3C_ICAM1: BioMAP Diversity Plus: 3C Assay for Intercellular Adhesion Molecule 1 (ICAM1) Biomarker Activity (AID 2283003); conditions: primary human endothelial cells (HUVEC); actives raise or lower the signal
Procedure, shortened: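 ELISA readout of ICAM1 in human umbilical vein endothelial cells in the 3C system, taken 24 h post-dose. Gain or loss of signal versus DMSO was fitted in both directions, with SRB total-protein staining run in parallel.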

Measured: AC50

Sequence of Nuclear receptor subfamily 1 group I member 2 (Homo sapiens) (O75469 whole entry, looked up, the tested form may be a part): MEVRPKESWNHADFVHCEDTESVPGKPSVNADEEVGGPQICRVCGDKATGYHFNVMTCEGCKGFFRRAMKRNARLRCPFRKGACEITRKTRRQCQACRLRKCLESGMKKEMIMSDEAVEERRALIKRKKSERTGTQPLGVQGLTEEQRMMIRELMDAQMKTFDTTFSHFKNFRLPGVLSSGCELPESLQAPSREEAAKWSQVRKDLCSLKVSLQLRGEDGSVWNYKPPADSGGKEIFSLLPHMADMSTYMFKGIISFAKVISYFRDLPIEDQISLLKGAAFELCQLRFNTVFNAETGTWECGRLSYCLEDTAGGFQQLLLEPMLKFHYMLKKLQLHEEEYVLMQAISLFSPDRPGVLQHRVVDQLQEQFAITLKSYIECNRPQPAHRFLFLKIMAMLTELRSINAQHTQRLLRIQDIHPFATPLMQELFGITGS
Sequence of human RAR-related Orphan Receptor beta (RORb), RORB (gene 6096) (Q92753 whole entry, looked up, the tested form may be a part): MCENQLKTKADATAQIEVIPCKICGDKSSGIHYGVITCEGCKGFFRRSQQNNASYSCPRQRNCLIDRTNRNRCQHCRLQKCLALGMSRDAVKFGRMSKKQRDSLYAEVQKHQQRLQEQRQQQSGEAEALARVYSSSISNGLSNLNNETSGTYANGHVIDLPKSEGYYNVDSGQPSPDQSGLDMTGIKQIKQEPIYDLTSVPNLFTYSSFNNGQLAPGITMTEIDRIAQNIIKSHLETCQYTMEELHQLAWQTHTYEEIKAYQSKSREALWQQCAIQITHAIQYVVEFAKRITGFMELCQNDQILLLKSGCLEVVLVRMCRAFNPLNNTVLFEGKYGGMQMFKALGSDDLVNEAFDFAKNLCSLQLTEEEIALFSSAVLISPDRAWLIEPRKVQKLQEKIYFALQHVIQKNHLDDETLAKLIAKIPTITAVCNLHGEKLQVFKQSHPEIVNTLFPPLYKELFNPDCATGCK
Sequence of Myc proto-oncogene protein (Homo sapiens) (P01106 whole entry, looked up): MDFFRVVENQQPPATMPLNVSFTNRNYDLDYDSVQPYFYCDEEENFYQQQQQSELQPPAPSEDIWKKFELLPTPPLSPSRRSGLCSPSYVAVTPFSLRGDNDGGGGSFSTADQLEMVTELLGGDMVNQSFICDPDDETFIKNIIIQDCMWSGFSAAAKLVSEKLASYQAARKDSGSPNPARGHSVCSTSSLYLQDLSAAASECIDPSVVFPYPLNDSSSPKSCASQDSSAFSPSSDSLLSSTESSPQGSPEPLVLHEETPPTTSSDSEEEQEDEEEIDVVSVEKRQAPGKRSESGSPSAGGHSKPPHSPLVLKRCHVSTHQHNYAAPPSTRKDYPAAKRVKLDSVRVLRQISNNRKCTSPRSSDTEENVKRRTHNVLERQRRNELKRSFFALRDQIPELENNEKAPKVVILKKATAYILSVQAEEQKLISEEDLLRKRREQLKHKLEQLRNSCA
Sequence of human Retinoic Acid Receptor gamma (RARg), RARG (gene 5916) (P13631 whole entry, looked up, the tested form may be a part): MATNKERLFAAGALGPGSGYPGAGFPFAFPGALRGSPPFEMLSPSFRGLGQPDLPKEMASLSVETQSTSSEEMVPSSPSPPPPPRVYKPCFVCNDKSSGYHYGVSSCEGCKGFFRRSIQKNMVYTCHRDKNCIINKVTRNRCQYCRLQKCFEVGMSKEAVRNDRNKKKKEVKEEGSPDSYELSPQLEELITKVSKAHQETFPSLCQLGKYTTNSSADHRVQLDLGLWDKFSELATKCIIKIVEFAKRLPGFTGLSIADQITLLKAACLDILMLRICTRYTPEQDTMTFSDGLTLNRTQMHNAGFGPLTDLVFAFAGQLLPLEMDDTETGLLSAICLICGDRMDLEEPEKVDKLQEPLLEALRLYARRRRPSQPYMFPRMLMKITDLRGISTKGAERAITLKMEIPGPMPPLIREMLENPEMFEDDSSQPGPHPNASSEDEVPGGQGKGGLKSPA
Sequence of human Peroxisome Proliferator-activated Receptor alpha (PPARa), PPARA (gene 5465) (Q07869 whole entry, looked up, the tested form may be a part): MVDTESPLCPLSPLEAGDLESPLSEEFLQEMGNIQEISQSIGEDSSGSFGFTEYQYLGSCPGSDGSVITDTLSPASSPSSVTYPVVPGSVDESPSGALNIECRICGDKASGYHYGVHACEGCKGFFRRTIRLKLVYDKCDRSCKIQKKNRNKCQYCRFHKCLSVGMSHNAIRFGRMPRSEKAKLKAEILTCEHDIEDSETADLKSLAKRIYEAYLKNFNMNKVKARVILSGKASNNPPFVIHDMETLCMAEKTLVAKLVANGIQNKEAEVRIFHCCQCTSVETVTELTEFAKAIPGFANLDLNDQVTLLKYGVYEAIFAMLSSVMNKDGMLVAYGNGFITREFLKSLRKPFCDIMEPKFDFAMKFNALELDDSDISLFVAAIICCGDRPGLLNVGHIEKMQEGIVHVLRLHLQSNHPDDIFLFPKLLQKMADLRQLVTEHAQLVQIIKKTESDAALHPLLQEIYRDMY
Sequence of human Peroxisome Proliferator-activated Receptor delta (PPARd), PPARD (gene 5467) (Q03181 whole entry, looked up): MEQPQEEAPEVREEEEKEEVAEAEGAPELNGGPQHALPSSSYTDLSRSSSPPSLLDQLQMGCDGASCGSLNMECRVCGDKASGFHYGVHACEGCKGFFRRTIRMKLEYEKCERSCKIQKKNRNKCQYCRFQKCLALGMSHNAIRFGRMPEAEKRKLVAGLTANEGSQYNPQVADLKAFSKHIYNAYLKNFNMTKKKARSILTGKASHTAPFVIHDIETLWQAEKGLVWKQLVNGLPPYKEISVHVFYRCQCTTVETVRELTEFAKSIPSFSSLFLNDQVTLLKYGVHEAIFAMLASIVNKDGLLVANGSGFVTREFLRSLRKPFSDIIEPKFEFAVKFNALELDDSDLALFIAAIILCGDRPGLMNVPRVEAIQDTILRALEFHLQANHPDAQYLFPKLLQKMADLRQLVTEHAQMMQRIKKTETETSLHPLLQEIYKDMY
Sequence of Cellular tumor antigen p53 (Homo sapiens) (P04637 whole entry, looked up): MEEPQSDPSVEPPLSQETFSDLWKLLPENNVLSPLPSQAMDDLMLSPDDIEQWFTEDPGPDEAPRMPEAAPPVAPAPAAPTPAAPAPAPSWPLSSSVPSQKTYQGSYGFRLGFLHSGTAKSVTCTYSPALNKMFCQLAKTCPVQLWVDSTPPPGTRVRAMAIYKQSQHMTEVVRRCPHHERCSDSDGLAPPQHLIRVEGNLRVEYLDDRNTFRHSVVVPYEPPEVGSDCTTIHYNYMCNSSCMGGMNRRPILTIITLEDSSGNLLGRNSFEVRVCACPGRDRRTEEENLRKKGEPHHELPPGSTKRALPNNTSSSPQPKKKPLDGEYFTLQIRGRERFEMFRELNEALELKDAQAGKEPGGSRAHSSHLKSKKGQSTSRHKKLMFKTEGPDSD
Sequence of human Retinoic Acid Receptor beta (RARb), RARB (gene 5915) (P10826 whole entry, looked up, the tested form may be a part): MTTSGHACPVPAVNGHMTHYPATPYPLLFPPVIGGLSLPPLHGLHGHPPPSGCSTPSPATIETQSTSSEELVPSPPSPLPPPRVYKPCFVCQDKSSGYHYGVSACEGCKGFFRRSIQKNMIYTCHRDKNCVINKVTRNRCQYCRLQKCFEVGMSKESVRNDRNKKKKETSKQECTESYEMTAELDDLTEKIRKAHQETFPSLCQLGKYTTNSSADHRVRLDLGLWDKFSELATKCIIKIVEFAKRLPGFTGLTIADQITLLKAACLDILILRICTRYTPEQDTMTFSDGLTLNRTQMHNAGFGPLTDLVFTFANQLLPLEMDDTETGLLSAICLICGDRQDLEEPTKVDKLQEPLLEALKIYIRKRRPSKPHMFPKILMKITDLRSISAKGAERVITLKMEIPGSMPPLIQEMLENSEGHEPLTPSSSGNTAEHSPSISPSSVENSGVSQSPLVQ
Sequence of Peroxisome proliferator-activated receptor gamma (Homo sapiens) (P37231 whole entry, looked up, the tested form may be a part): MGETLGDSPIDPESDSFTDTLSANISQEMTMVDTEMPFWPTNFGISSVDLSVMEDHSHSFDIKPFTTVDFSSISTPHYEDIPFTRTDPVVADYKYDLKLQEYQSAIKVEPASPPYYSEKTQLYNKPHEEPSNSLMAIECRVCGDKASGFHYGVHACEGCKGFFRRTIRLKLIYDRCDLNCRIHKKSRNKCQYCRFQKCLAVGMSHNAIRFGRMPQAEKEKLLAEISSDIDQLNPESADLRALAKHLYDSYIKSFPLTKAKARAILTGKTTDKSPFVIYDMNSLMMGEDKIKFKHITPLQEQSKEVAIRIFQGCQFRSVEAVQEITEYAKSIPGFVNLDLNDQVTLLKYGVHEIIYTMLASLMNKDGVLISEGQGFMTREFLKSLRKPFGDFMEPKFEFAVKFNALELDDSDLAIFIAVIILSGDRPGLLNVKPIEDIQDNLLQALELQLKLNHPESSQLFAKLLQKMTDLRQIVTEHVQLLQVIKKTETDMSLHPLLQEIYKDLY
Sequence of Retinoic acid receptor alpha (Homo sapiens) (P10276 whole entry, looked up, the tested form may be a part): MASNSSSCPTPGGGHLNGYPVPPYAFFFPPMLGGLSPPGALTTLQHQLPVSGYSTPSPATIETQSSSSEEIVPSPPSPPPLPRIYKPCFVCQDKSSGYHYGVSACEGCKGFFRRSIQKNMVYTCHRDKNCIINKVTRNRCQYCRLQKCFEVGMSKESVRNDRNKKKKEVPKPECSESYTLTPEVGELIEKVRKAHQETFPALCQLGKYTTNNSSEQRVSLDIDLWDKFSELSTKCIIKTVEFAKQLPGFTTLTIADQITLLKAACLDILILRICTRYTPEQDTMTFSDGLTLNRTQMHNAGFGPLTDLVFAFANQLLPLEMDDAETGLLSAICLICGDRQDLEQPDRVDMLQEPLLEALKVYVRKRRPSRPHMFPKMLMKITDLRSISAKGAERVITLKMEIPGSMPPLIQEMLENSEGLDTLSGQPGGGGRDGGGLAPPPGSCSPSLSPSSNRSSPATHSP

CN(C[C@@H](CC[N+]12CCC(C3CCCCC3)(CC1)CC2)c1ccc(Cl)c(Cl)c1)C(=O)c1cc(C(F)(F)F)cc(C(F)(F)F)c1
inactive: [1] | [2] | [3] | [4] | [5] | [6] | [10] | [11] | [13] | [14] | [15]
active: [7] 23.5 µM | [8] 31.9 µM | [9] 30.4 µM | [12] 12.9 µM

CCCCCCCCCCCO
inactive: [1] | [2] | [3] | [4] | [5] | [6] | [13]
active: [7] 36.4 µM | [8] 36.3 µM | [9] 31.6 µM | [10] 100 µM | [11] 166 µM | [12] 34.2 µM | [16] 62.9 µM

Cc1ccc2oc(CN(Cc3ccccc3)C(=O)Nc3c(F)cc(F)cc3F)c(-c3ccc(Cl)cc3)c2c1
active: [12] 7.43 µM | [13] 1.24 µM
inactive: [1] | [2] | [3] | [4] | [5] | [6] | [7] | [8] | [9] | [17] | [16]

CC[C@H](NC(=O)c1cc(F)ccc1NS(=O)(=O)c1cccc2cccnc12)c1ccccc1
inactive: [1] | [2] | [3] | [5] | [6] | [7] | [8] | [9] | [11] | [18] | [12]
active: [4] 0.13 µM | [16] 13.1 µM | [13] 0.0124 µM

Clc1cc(Cl)c2c(c1)N=C1CCCCCN1C2
active: [3] 72.4 µM | [4] 20.8 µM | [6] 50 µM | [16] 16.1 µM | [13] 20.2 µM
inactive: [1] | [2] | [5] | [7] | [8] | [9] | [10] | [11] | [18] | [12] | [14]

C[C@]12CC[C@@H]3c4ccc(O)cc4CC[C@H]3[C@@H]1CCC2=O
active: [12] 20.7 µM
inactive: [1] | [2] | [3] | [4] | [5] | [7] | [8] | [9] | [10] | [15]

Clc1ccccc1C(c1ccccc1)(c1ccccc1)n1ccnc1
active: [4] 5.21 µM | [5] 11.1 µM | [7] 31 µM | [8] 33.1 µM | [9] 31.3 µM | [12] 13.7 µM | [13] 0.24 µM
inactive: [1] | [2] | [3] | [6]

O=C(OCCCCCCOC(=O)c1ccccc1)c1ccccc1
inactive: [1] | [2] | [3] | [4] | [5] | [6] | [7] | [8] | [9] | [11] | [19] | [18] | [13] | [14]
active: [12] 20.7 µM
